These results are taken from PMC7819943, “Rice protein-binding microarrays: a tool to detect cis-acting elements near promoter regions in rice”.

The full ranking holds about 68,000 sequences; the median of “fluorescence intensity (a.u.)” is about 9,100, and the highest 2% start at about 16,000. Shown is part of a subset that was picked to be rich in the highest values.

Chain of OsWRKY34 (Q0JBA9 entry or part of it): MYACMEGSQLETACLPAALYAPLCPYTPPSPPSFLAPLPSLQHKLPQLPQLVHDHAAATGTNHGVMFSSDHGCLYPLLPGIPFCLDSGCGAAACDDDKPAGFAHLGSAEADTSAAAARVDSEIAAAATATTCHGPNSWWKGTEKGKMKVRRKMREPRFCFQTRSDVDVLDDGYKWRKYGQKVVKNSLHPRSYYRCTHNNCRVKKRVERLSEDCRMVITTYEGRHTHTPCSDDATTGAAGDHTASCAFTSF

This experiment concerns the target OsWRKY34 (Oryza sativa, UniProt Q0JBA9 1-250). Description: protein-binding microarray (RPBM); PBS, 2% BSA, 51.3 ng/ul salmon testes DNA, 50 uM zinc acetate, 200 nM TF, 25 C, 1 h; high values mean tight binding. As to conditions: protein: recombinant; tags: N-terminal polyhistidine and DsRed monomer fusion (pET32a); label: CyDye5-dUTP incorporated in the synthesized complementary strand; 3' TTTTT single-stranded linker to array surface; dsDNA, one strand shown. The method, boiled down:
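Using Ni–NTA, transcription factors fused N-terminally to polyhistidine and DsRed were purified after expression in E. coli BL21-CodonPlus. These were incubated at 200 nM with a blocked, double-stranded custom Agilent array for 1 h at 25 °C in a buffer containing 50 µM zinc acetate, and the array was washed. The binding signal is per-feature fluorescence intensity (arbitrary units) on an Axon 4000B scanner.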
“TTGATTCCGTGTCGCATATCTGTCTTAATTTCGTGGAAGGCGGAGTCACCTAGTGCAG”: the binding signal is 9570 fluorescence intensity (a.u.).

For the sequence “TCTTGGGCTTGGGCCTTTGCTATTGTATTGGGTTGGGCCTCGGAGTCACCTAGTGCAG”, the binding signal was 8400 fluorescence intensity (a.u.).

Consider “CTCACGCGCTGCACCGCCGATACCCCACCCGCTGCTAGTTCGGAGTCACCTAGTGCAG”, for which the binding signal is 8670 fluorescence intensity (a.u.).

Consider “GAGCTTCCTATCGCGCCGCCGCGTGCGTACGTGTTTGATCCGGAGTCACCTAGTGCAG”, for which the binding signal is 11000 fluorescence intensity (a.u.).

“TTCTGAACCGTGTTAAAATGCTACAAAATTTTCCCTTTTTCGGAGTCACCTAGTGCAG”: the binding signal is 8570 fluorescence intensity (a.u.).

Turning to “TTTTCCGTGTTTTCCGTTTCTGTTTGTTTGGCTTTTTTTTCGGAGTCACCTAGTGCAG”, the binding signal was 18600 fluorescence intensity (a.u.).

For the sequence “TTGGGTGGGATTTAAACAGGGTATTAGTGGATAATGATGTCGGAGTCACCTAGTGCAG”, the binding signal is 9570 fluorescence intensity (a.u.).

On to “CGCTTCGCTGACGGTTGTGTGTTGGTGGGTGCAGGGGTGCCGGAGTCACCTAGTGCAG”, for which the binding signal is 12700 fluorescence intensity (a.u.).

In the case of “TACTTACTCCCTCCGTATTTTAATGTATGACGCCGTTGACCGGAGTCACCTAGTGCAG”, the binding signal was 14200 fluorescence intensity (a.u.).

Take “GATCGCTCCATAAACATGCAATATATCAATTTTAACTTTTCGGAGTCACCTAGTGCAG”: the binding signal is 8900 fluorescence intensity (a.u.).

As for “CTTGCTCTCCTCTCTCGTGCTCCATCGATCGATCGATCTCCGGAGTCACCTAGTGCAG”, the binding signal is 9660 fluorescence intensity (a.u.).

As to “GTGTAACTTGTTTTGCTAGGGTTTTTGATTGCTTTTTACTCGGAGTCACCTAGTGCAG”, the binding signal was 12000 fluorescence intensity (a.u.).

Turning to “GGGGATTGGTTTGGTGTGGGTGTTTTGTGTGGGGATTGATCGGAGTCACCTAGTGCAG”, the binding signal was 28100 fluorescence intensity (a.u.).

For the sequence “ACACATAAACTTCTAACTTTTCCGTCACATCGTTCCAATTCGGAGTCACCTAGTGCAG”, the binding signal is 8380 fluorescence intensity (a.u.).

In the case of “AACATTGATGAGAATTGAAATCATTTCGTTGCTCTAATCTCGGAGTCACCTAGTGCAG”, the binding signal was 8340 fluorescence intensity (a.u.).

“ACGAATGGTCAAACATGTGAGGAAAAGTCAACGGCGTCATCGGAGTCACCTAGTGCAG”: the binding signal was 13400 fluorescence intensity (a.u.).

For “TGGTACTGCGTGCGGTGGGGTAGGAGTAGGAGGTTTCTTTCGGAGTCACCTAGTGCAG”, the binding signal is 16600 fluorescence intensity (a.u.).

As for “GGTGGGCTATAAATATAGTTGGGGAGGGGAGGGAAGACCCCGGAGTCACCTAGTGCAG”, the binding signal was 16700 fluorescence intensity (a.u.).

Turning to “CAAACAGAGCACACCTTTTTCCAGGACATTTGTCAATATTCGGAGTCACCTAGTGCAG”, the binding signal was 9180 fluorescence intensity (a.u.).

Turning to “ATGTCTGTATCTGTTATTGTTTCTATTGTGTCTGATCCAACGGAGTCACCTAGTGCAG”, the binding signal is 8980 fluorescence intensity (a.u.).

With “ACTTTCCTACACACAAACTTTCAACTTTTTCATCACATCGCGGAGTCACCTAGTGCAG”, the binding signal was 8900 fluorescence intensity (a.u.).

As for “CTTTCTTTATTTCAAAAGTATGATACCGTTGACTTTTCACCGGAGTCACCTAGTGCAG”, the binding signal was 24900 fluorescence intensity (a.u.).

In the case of “TGGAAGTCTGGAAGGCGCTGTACCTTCGTCTCGCCCGTCACGGAGTCACCTAGTGCAG”, the binding signal was 8650 fluorescence intensity (a.u.).

Regarding “GTGGCGGCGGAGGAGGTGGGATGGGGATTTGATGATGGCCCGGAGTCACCTAGTGCAG”, the binding signal is 8320 fluorescence intensity (a.u.).

“AACGGCAGCAGATCCACCAAACCCCACACCCTCTCCAAATCGGAGTCACCTAGTGCAG”: the binding signal was 8600 fluorescence intensity (a.u.).

Take “CGGCGGAGGAGGAGGTTTCTTGCTCGTTTCTTGGGTTGCGCGGAGTCACCTAGTGCAG”: the binding signal was 10800 fluorescence intensity (a.u.).

With “TGATGTTACTTTGATTTGGGGTTTGATTTGGGAATATGCACGGAGTCACCTAGTGCAG”, the binding signal was 13500 fluorescence intensity (a.u.).

With “CGCACACCACCGCCTACGTAGTAGCTCTGATCGGCGCTGTCGGAGTCACCTAGTGCAG”, the binding signal was 8250 fluorescence intensity (a.u.).

For the sequence “GATTCTAAACATCCACTCACACCTCATTTTTTTCATTAGCCGGAGTCACCTAGTGCAG”, the binding signal is 9350 fluorescence intensity (a.u.).

For “ATCACAATAGTAACTATACTCTACAATCCATGGTTTCTTACGGAGTCACCTAGTGCAG”, the binding signal was 8960 fluorescence intensity (a.u.).

Turning to “CGGTGTCGGATTTTTGGTTGGTTGACGGGGTTTGTGAGGTCGGAGTCACCTAGTGCAG”, the binding signal was 17500 fluorescence intensity (a.u.).

Consider “GGGTGGCGTCCTGTTGTCATCTTTTATCCCTCTTGAATTCCGGAGTCACCTAGTGCAG”, for which the binding signal was 21500 fluorescence intensity (a.u.).

For the sequence “GTGTTGGTGGCTCTGGCTGCGTCGACGTGCGCAGGGCGTTCGGAGTCACCTAGTGCAG”, the binding signal was 8050 fluorescence intensity (a.u.).

Take “TTCGTTGACCAAGTTTAATTCAAATTCAATTCAATTTTAACGGAGTCACCTAGTGCAG”: the binding signal is 9760 fluorescence intensity (a.u.).

For the sequence “GTCGTTGATTTTTTTAAAAATGTTTAACCGTTCGTTTTATCGGAGTCACCTAGTGCAG”, the binding signal is 8170 fluorescence intensity (a.u.).

In the case of “TTTTCCTTAGTCAAAGTTATATATGTTTGACTAAATTTATCGGAGTCACCTAGTGCAG”, the binding signal is 18000 fluorescence intensity (a.u.).

As for “TACATGTTTGACTTTGACTTGGTTTTTGGATATTTCATTTCGGAGTCACCTAGTGCAG”, the binding signal is 9170 fluorescence intensity (a.u.).

“TGTTGACTTTTTAGTACATATTTAACCATTTGTCTTATTACGGAGTCACCTAGTGCAG”: the binding signal is 14900 fluorescence intensity (a.u.).

Take “ATCTTCGGTGTACTATTGGGTCATGATTTGACCCATCTAACGGAGTCACCTAGTGCAG”: the binding signal was 24900 fluorescence intensity (a.u.).

Turning to “GACGAGACCGACGCCGTCATCCTCCTTCTCACGCTACCATCGGAGTCACCTAGTGCAG”, the binding signal was 8040 fluorescence intensity (a.u.).

With “CGATGACAAGTTGACGCACCTTGGGTGTACTTTTTCCTTCCGGAGTCACCTAGTGCAG”, the binding signal is 8280 fluorescence intensity (a.u.).

“ATGAGTATATATAAGCTTAGTCTCTTTTCTTTTCTTTCTTCGGAGTCACCTAGTGCAG”: the binding signal was 8940 fluorescence intensity (a.u.).
